Among the data in PubChem BioAssay (NCI) are growth values, retold here.

Common to all, as to test: NCI-60 one-dose screen, 48 h (100 = growth as untreated, 0 = no growth, -100 = all killed)
Conditions in all cases: 10 µM

The subject of assay [1] is NCI-H23 lung.
Assay [2] has as its system NCI-H226 lung.
In assay [3] the test system is HOP-62 NSCLC.
In assay [4] the test system is NCI-H460 lung.
In assay [5] the test system is HOP-92 NSCLC.
Assay [6] concerns NCI-H522 lung.
Assay [7] relates to A549/ATCC NSCLC.
Assay [8] relates to 786-0 renal.
Assay [9] deals with COLO 205 colon.
Assay [10] relates to DU-145 prostate.
Assay [11] relates to K-562 leukemia.
In assay [12] the test system is MALME-3M melanoma.
Assay [13] deals with MDA-MB-231 breast.
The subject of assay [14] is RXF 393 renal.
Assay [15] deals with SF-268 CNS.
Assay [16] concerns SF-295 CNS.
Assay [17] deals with SF-539 CNS.
In assay [18] the test system is UACC-257 melanoma.
The test system of assay [19] is M14 melanoma.

The panel holds about 83,000 compounds, 20% with a hit somewhere; the sample as a whole holds those more often.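 The endpoint reported here, percent growth, reads 100 for growth as untreated, 0 for no net growth and -100 for all cells dead.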 A number with no mark means an inactive call. Calls of active or inactive are those of the source. How the source made its calls: active means growth percent below 10; inactive means the rest.

For `CCN(CC)CCOc1cccc2c1C(=O)c1cccc(OCCN(CC)CC)c1C2=O`, the growth in assay [1] was 42.2%; in assay [2], 36.6%; in [3], 37%; in assay [4], 13.9%; in assay [5], 36.5%; in assay [6], 42.8%. Further, the growth in assay [7] is 17.5%; in [8] it was 38.6%; in [9] it was 6.57% (active); in [10] it was 27.1%; in assay [11], 27.9%; in assay [12], 52%. Besides, the growth was 42.4% in assay [13]; 42.4% in [14]; 40.8% in assay [15]; 32.5% in [16]; 37.3% in assay [17]; 70.7% in [18]. The growth in assay [19] was 35.4%.

Regarding `Cc1ccc(/C=C2/C(=O)N(C)c3ccc(S(=O)(=O)Nc4ccc(C(C)(C)C)cc4)cc32)s1`, the growth in assay [1] was 67%; in assay [2] it was 63.9%; in assay [3] it was 24.8%; in assay [4], 98%; in assay [5] it was 79.2%; in assay [6], 75.5%. The growth in [7] is 68.5%; in assay [8], 67.4%; in [9] it was 86.5%; in assay [10], 87.3%; in assay [11], 79.8%; in assay [12], 57.6%. Further, the growth was 35.2% in assay [13]; 41.8% in assay [14]; 67.4% in [15]; 88% in assay [16]; 23% in assay [17]; 85.7% in assay [18]. Moreover, the growth in assay [19] is 83.1%.

On to `COc1ccc(-c2cc(-c3ccc(Cl)cc3)nc(SCCCC(=O)NO)n2)cc1`, for which the growth is 0.964% (active) in assay [1]; -2.21% (active) in assay [2]; 5.55% (active) in [3]; 0.515% (active) in assay [4]; 1.25% (active) in assay [5]; -12.1% (active) in assay [6]. The growth was 5.47% (active) in [7]; 3.69% (active) in [8]; 2.04% (active) in assay [9]; 9.82% (active) in assay [10]; 7.35% (active) in assay [11]; -11.8% (active) in assay [12]. Further, the growth in assay [13] is 1.61% (active); in assay [14], -21% (active); in assay [15], 2.08% (active); in [16], -19.1% (active); in [17], 4.55% (active); in assay [18], 3.4% (active). Further, the growth in assay [19] is -31.1% (active).

On to `CN(C)CCCOc1ccc(NC2=C(Cl)C(=O)C(Nc3ccc(OCCCN(C)C)cc3)=C(Cl)C2=O)cc1`, for which the growth in assay [1] was -72% (active); in assay [2] it was -84.1% (active); in [3], -98.2% (active); in [4] it was -65.7% (active); in [5] it was -74.9% (active); in assay [6] it was -75.2% (active). Moreover, the growth in assay [7] is -56.2% (active); in assay [8] it was -50% (active); in [9], -74.3% (active); in assay [10] it was -95.8% (active); in assay [11], -11.7% (active); in assay [12] it was -71.7% (active). Besides, the growth was -80.2% (active) in assay [13]; -97.9% (active) in assay [14]; -51.2% (active) in assay [15]; -22.8% (active) in assay [16]; -87.9% (active) in assay [17]; -88.2% (active) in assay [18]. Besides, the growth in [19] was -71.8% (active).

With `CCc1ccc(-c2ccc(-n3nc(C)c4c(N)nc(Cc5ccccc5)nc43)cc2)cc1`, the growth is 77.2% in assay [1]; 56.6% in assay [2]; 65.6% in [3]; 51.4% in [4]; 47.2% in assay [5]; 49.2% in assay [6]. Also, the growth in assay [7] was 52.4%; in assay [8], 46.6%; in [9] it was 95.3%; in assay [10] it was 77%; in assay [11], 7.44% (active); in [12], 106%. In addition, the growth was 38.2% in assay [13]; 75.7% in assay [14]; 66.1% in assay [15]; 70.8% in [16]; 80.9% in [17]; 71.9% in assay [18]. The growth in assay [19] was 30.3%.

For the compound `CCCCN(CCCC)C(=O)[C@H](CC)[C@@H]1CC[C@@H](C)[C@@H]([C@H](C)[C@@H](O)[C@@H](C)C(=O)[C@H](CC)C2O[C@]3(C=CC(=O)[C@]4(CC[C@@](C)([C@H]5CC[C@](O)(CC)[C@H](C)O5)O4)O3)[C@H](C)C[C@@H]2C)O1` (some centres not stated), the growth in [1] was 25.8%; in assay [2], 15.3%; in assay [3], 42.1%; in assay [4], 19.7%; in assay [5], -6.89% (active); in assay [6] it was 13.2%. Moreover, the growth in assay [7] is 30.3%; in [8], 47.7%; in [9], 21.3%; in assay [10] it was 84.9%; in [11], 24.4%; in assay [12], -5.97% (active). Also, the growth in assay [13] is 46.8%; in [14] it was 47%; in [15] it was 68.6%; in [16], 2.72% (active); in assay [17], 59.6%; in assay [18], 21.3%. Besides, in assay [19], the growth was 30%.

`COc1cc(-c2nn(-c3cccc(NC(=O)CCN4CCN(Cc5ccccc5)CC4)c3)cc2-c2ccncc2)ccc1Cl`: the growth was 20.8% in assay [1]; 54% in assay [2]; 24% in assay [3]; 1.48% (active) in assay [4]; -0.56% (active) in assay [5]; -31.4% (active) in assay [6]. Moreover, the growth in [7] was 11.6%; in assay [8], -59.9% (active); in [9], -50.9% (active); in [10], 7.55% (active); in [11] it was -43.1% (active); in assay [12], -60.7% (active). The growth in assay [13] was -14.7% (active); in assay [14] it was -50.6% (active); in assay [15], 19.1%; in assay [16], -46.5% (active); in [17] it was -74.3% (active); in assay [18], -58.2% (active). In addition, the growth in [19] was -61.3% (active).

For `COc1ccc(-c2n[nH]nc2-c2cc(OC)c(OC)c(OC)c2)cc1`, the growth in assay [1] is 10.8%; in assay [2] it was 63.2%; in [3], 46.2%; in assay [4] it was 2.7% (active); in assay [5] it was -1.89% (active); in [6], -24.5% (active). The growth in assay [7] was 20.4%; in assay [8], 16.9%; in [9] it was -18.5% (active); in assay [10], -14.1% (active); in [11], 8.16% (active); in assay [12] it was 37.3%. In addition, the growth is 14.8% in [13]; 33.3% in assay [14]; 9.64% (active) in assay [15]; 13.7% in assay [16]; 10.3% in assay [17]; 69.1% in assay [18]. The growth in [19] was 12.2%.
